The values below come from a collection of fitness landscapes (doi:10.1126/science.1257360).

Whole data set: some 140,000 sequences, median “enrichment ratio after two sorts for PhoP signalling” near 0, cut for the highest 2% near 11. For the sample, the highest values were picked, then their nearest neighbours and some sequences at random.

B1: PhoQ; a variant is named by its letters at X, in order, P23837 (parent)
chain: MKKLLRLFFPLSLRVRFLLATAAVVLVLSLAYGMVALIGYSVSFDKTTFRLLRGESNLFYTLAKWENNKLHVELPENIDKQSPTMTLIYDENGQLLWAQRDVPWLMKMIQPDWLKSNGFHEIEADVNDTSLLLSGDHSIQQQLQEVREDDDDAEMTHSVAVNVYPATSRMPKLTIVVVDTIPVELKSSYMVWSWFIYVLSANLLLVIPLLWVAAWWSLRPIEALAKEVRELEEHNRELLNPATTRELTSLVRNLNRLLKSERERYDKYRTTLTDLTHSLKTPLXXLQXXLRSLRSEKMSVSDAEPVMLEQISRISQQIGYYLHRASMRGGTLLSRELHPVAPLLDNLTSALNKVYQRKGVNISLDISPEISFVGEQNDFVEVMGNVLDNACKYCLEFVEISARQTDEHLYIVVEDDGPGIPLSKREVIFDRGQRVDTLRPGQGVGLAVAREITEQYEGKIVAGESMLGGARMEVIFGRQHSAPKDE

This assay covers variants of B1. Description: enrichment ratio after two sorts for PhoP signalling (ratio (wild type AVST 3.29)); higher = more functional. The settings on record: with PhoP (E. coli).
In the case of STSM, the enrichment ratio worked out at 16.4.
For SISM, the enrichment ratio is 16.
Then SNSF, with 10.8.
For the variant HVDL, the enrichment ratio is at most 0.25.
Take YFNP: the enrichment ratio was at most 0.25.
For the variant PTIT, the enrichment ratio is at most 0.25.
To IFSN belongs at most 0.25; to KGDF, at most 0.25; to NSSM, 0.911.
SSSM: the enrichment ratio amounted to 14.8.
Then SMSM, with 12.4; and SDSM, with 1.33.
Take SCSF: the enrichment ratio came to 9.85.
To SSSF belongs 10.
As for SQSM, the enrichment ratio stood at 15.9.
Take SMHF: the enrichment ratio was at most 0.25.
To SCSM belongs 14.5; to SMSF, 5.95; to FCSM, 0.747.
As for SRSM, the enrichment ratio came out at 0.977.
Then SGVE, with at most 0.25; and SWGV, with at most 0.25; and IDET, with at most 0.25.
To RIHD belongs at most 0.25; to LNHQ, at most 0.25; to IEMK, at most 0.25.
For EVHQ, the enrichment ratio was at most 0.25.
Take TSSM: the enrichment ratio was found to be 24.4.
Consider KSSM, for which the enrichment ratio is at most 0.25.
Then SPSM, with at most 0.25.
To NVSM belongs at most 0.25.
Then MMSM, with 7.2.
For the variant TTSM, the enrichment ratio was found to be 14.8.
As for KQSM, the enrichment ratio was at most 0.25.
Then SGSM, with 12.7.
To TVSM belongs 37.3; to SGSF, 1.84.
To YTSM belongs 1.02; to KQAV, at most 0.25.
As to DAHD, the enrichment ratio was at most 0.25.
In the case of QSHT, the enrichment ratio was at most 0.25.
To PIQW belongs at most 0.25; to FMCI, at most 0.25; to MYGI, at most 0.25.
Then ICFI, with at most 0.25; and VCSA, with at most 0.25.
Then YCHV, with at most 0.25; and HSSA, with at most 0.25; and SMEV, with at most 0.25.
Turning to GVAK, the enrichment ratio was determined as 11.7.
Then MVAK, with 5.7; and MVAM, with 39.4; and MVWM, with 0.553.
Take GVTM: the enrichment ratio came out at 8.91.
GVPM: the enrichment ratio is at most 0.25.
Take GVAM: the enrichment ratio worked out at 15.2.
To MVPM belongs at most 0.25; to NVAK, at most 0.25; to SAME, 0.508.
To WCYN belongs at most 0.25; to KFKF, at most 0.25.
For the variant GTRF, the enrichment ratio was at most 0.25.
With LCNN, the enrichment ratio is at most 0.25.
As for KSNL, the enrichment ratio was at most 0.25.
As to FSNL, the enrichment ratio was at most 0.25.
Then KSNN, with at most 0.25; and TSNL, with 12.5.
To TSNN belongs 12.2.
To LVAI belongs at most 0.25; to NFCN, at most 0.25.
With VCAH, the enrichment ratio was at most 0.25.
Then KCAV, with at most 0.25; and KCEF, with at most 0.25.
TCEF: the enrichment ratio worked out at 13.2.
For KCSV, the enrichment ratio was at most 0.25.
Turning to TCAE, the enrichment ratio was at most 0.25.
As for TCAH, the enrichment ratio came out at 11.7.
Then TCAV, with 13.4; and HVSV, with at most 0.25; and TCSV, with 17.7.
To KCAH belongs at most 0.25; to VEEF, at most 0.25; to SLYY, at most 0.25.
Then DQFN, with at most 0.25.
As to RPHE, the enrichment ratio is at most 0.25.
Then SDPC, with at most 0.25; and FRSR, with at most 0.25.
As for TCNY, the enrichment ratio is 9.63.
Then TCLA, with 11.9.
To VCSM belongs 3.67; to TCLS, 7.88.
To TCVP belongs at most 0.25.
As to FCAS, the enrichment ratio was at most 0.25.
On to TCGY, for which the enrichment ratio came out at 20.3.
On to TCAS, for which the enrichment ratio came out at 12.2.
For the variant TCLT, the enrichment ratio amounted to 4.19.
With TCSM, the enrichment ratio was 18.9.
Regarding KCAS, the enrichment ratio is at most 0.25.
Turning to KCSM, the enrichment ratio was at most 0.25.
Then RVLR, with at most 0.25; and ENDI, with at most 0.25.
To MVRF belongs at most 0.25; to HGLK, at most 0.25; to GGGP, at most 0.25.
Then KHVK, with at most 0.25.
Regarding KCSC, the enrichment ratio is at most 0.25.
As to KCLK, the enrichment ratio was at most 0.25.
Turning to TCMT, the enrichment ratio was found to be 14.5.
To VCMT belongs at most 0.25; to TCAN, 25.6.
To TCIT belongs at most 0.25; to FCLK, 1.84; to KCAN, at most 0.25.
In the case of HVSC, the enrichment ratio is at most 0.25.
Then TCLK, with 13.1.
Then FCAN, with at most 0.25; and TCSC, with 12.3; and NFFS, with at most 0.25.
For FFPR, the enrichment ratio is at most 0.25.
Consider DMHV, for which the enrichment ratio was at most 0.25.
To ETAR belongs at most 0.25; to KLGR, at most 0.25.
Turning to TCYD, the enrichment ratio is at most 0.25.
Regarding TCDD, the enrichment ratio was at most 0.25.
Then TCTQ, with 21.4; and TCTW, with 10.8; and TCGD, with 20.3.
For the variant KCAQ, the enrichment ratio was at most 0.25.
Then KCSN, with at most 0.25; and LSTQ, with at most 0.25; and TCSN, with 20.
Then VCAQ, with at most 0.25; and FCSN, with at most 0.25.
Consider TCAQ, for which the enrichment ratio stood at 15.5.
Then HFQA, with at most 0.25; and FHFW, with at most 0.25; and KCDC, with at most 0.25.
Turning to TKEF, the enrichment ratio is at most 0.25.
To SVFR belongs 0.428; to SAGS, 3.14; to SRYF, at most 0.25.
On to IHVG, for which the enrichment ratio was at most 0.25.
To LNTP belongs at most 0.25.
Consider NEMN, for which the enrichment ratio was at most 0.25.
To TALV belongs 10.2; to EMAS, at most 0.25.
With ESQI, the enrichment ratio was at most 0.25.
Then TCSA, with 18.5.
Then KCSY, with at most 0.25; and FCSA, with at most 0.25.
Then KCAK, with at most 0.25; and TCGF, with 12.5.
HVSY: the enrichment ratio is at most 0.25.
Consider VCAK, for which the enrichment ratio is at most 0.25.
As for TCHF, the enrichment ratio was determined as 8.33.
With TCSY, the enrichment ratio worked out at 13.3.
To TCAK belongs 11.2; to KCSA, at most 0.25; to VEGF, at most 0.25.
